Measurements taken from PubChem BioAssay (NCATS).
Where “and” joins values, the source holds several entries; their conditions need not be identical. Equal entries are not always repeated. Results filed as inconclusive are left out. Entries that show only a call come without a potency. A number with no mark means an inactive call. Calls of active or inactive are those of the source. The call rests on the fitted dose curve; in most records, active means well fitted curve in the direction sought with a large enough effect; inconclusive means small, poorly fitted or top-dose-only effect, or another doubt; inactive means no such curve, though single readings can be large; an effect the other way counts as inactive or inconclusive.

Experiments:
[1] = NS1 protein of Zika virus - qHTS assay to identify small molecule inhibitors in human HEK 293 cells (AID 1347053); further: nearly all actives have a fitted effect of over 55% in size
Outline: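 In this cell-based screen, HEK 293 cultures received compound for one hour before Zika MR766 at MOI = 0.5. NS1 was quantified 24 hours later by TR-FRET, normalized to virus-free wells and infected wells.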

[2] = qHTS of pediatric cancer cell lines to identify multiple opportunities for drug repurposing: Primary screen for TC32 cells (AID 1347089); further: nearly all actives have a fitted effect of over 60% in size
Outline: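 Luminescent ATP read-out (CellTiter-Glo) of metabolically active TC32 cells after 48 h exposure. Concentration-response curves came from 11-point (MIPE, 0.78 nM–46 µM) or 8-point (NPC, 0.59 nM–46 µM) primary titrations; follow-up used 11 points.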

[3] = qHTS of pediatric cancer cell lines to identify multiple opportunities for drug repurposing: Primary screen for SJ-GBM2 cells (AID 1347091)
Outline: (§1)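 Eight- or eleven-point concentration series, 48 h treatment at 37 degrees C in growth media; readout CellTiter-Glo luminescence. Potency and efficacy were taken from the concentration-response curves.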

[4] = qHTS of pediatric cancer cell lines to identify multiple opportunities for drug repurposing: Primary screen for A673 cells (AID 1347092); further: nearly all actives have a fitted effect of over 45% in size
Outline: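 Cell viability of A673 measured by CellTiter-Glo ATP luminescence after 48 hours compound exposure. Dilution series spanned 0.78 nM to 46 µM (MIPE, 11-point) or 0.59 nM to 46 µM (NPC, 8-point); bortezomib 2.3 uM positive control.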

[5] = qHTS of pediatric cancer cell lines to identify multiple opportunities for drug repurposing: Primary screen for SK-N-MC cells (AID 1347093)
Outline: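 Metabolically active cells were quantified by ATP-dependent luminescence (CellTiter-Glo, 15 min at room temperature) following 48 h treatment. Cells had been plated at 500-1,000 per well and settled for 5 h beforehand.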

[6] = qHTS of pediatric cancer cell lines to identify multiple opportunities for drug repurposing: Primary screen for BT-37 cells (AID 1347094)
Outline: (§2)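 Following a 5-hour attachment period, cells at 500-1,000/well received compounds and were cultured for 48 hours. CellTiter-Glo was added and luminescence read to estimate viable, metabolically active cells.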

[7] = qHTS of pediatric cancer cell lines to identify multiple opportunities for drug repurposing: Primary screen for U-2 OS cells (AID 1347096); further: nearly all actives have a fitted effect of over 50% in size
Outline: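 Cells (500-1,000/well) in growth media were settled 5 h at 37 degrees C, then given compounds for 48 h. Viability was read as CellTiter-Glo luminescence. Primary runs used MIPE at 11 points (0.78 nM-46 µM) and NPC at 8 points (0.59 nM-46 µM); follow-ups used 11 points.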

[8] = qHTS of pediatric cancer cell lines to identify multiple opportunities for drug repurposing: Primary screen for DAOY cells (AID 1347090); further: nearly all actives have a fitted effect of over 55% in size
Outline: as §1

[9] = qHTS of pediatric cancer cell lines to identify multiple opportunities for drug repurposing: Primary screen for Saos-2 cells (AID 1347097); further: nearly all actives have a fitted effect of over 40% in size
Outline: as §2

[10] = P-glycoprotein substrates identified in KB-8-5-11 adenocarcinoma cell line, qHTS therapeutic library screen (AID 1346987); further: nearly all actives have a fitted effect of over 65% in size
Outline: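 Compounds are pinned in dose-response onto KB-8-5-11 cells (500 cells/well, colchicine-free medium) and left 72 h at 37 degree C. CellTiter-Glo luminescence then yields AC50 values.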

[11] = qHTS of pediatric cancer cell lines to identify multiple opportunities for drug repurposing: Primary screen for NB-EBc1 cells (AID 1347095)
Outline: as §2
Potency means the concentration at half of the fitted maximal effect.

SMILES | Potency [1] | Potency [2] | Potency [3] | Potency [4] | Potency [5] | Potency [6] | Potency [7] | Potency [8] | Potency [9] | Potency [10] | Potency [11]
N#CC1(c2cccc(C(=O)Nc3cc(Oc4ccc5nc(NC(=O)C6CC6)sc5n4)ccc3F)c2Cl)CC1 | 2.35 µM (active) | inactive | inactive | – | – | – | – | – | – | – | –
CN(C)CCOc1ccc(C(=C(CCCl)c2ccccc2)c2ccccc2)cc1 | inactive | inactive | – | inactive | inactive | inactive | inactive | – | – | – | –
C[C@@H]1[C@H](O)[C@@H](C)C=CC=CC=CC=CC=CC=CC=C[C@H](O[C@@H]2O[C@H](C)[C@H](O)[C@H](N)[C@@H]2O)C[C@@H]2O[C@](O)(C[C@@H](O)C[C@@H](O)[C@H](O)CC[C@@H](O)C[C@@H](O)CC(=O)O[C@H]1C)C[C@H](O)[C@@H]2C(=O)O | inactive | 2.94 µM (active) | inactive | 0.148 µM (active) | – | inactive | inactive | inactive | inactive | – | –
Oc1ccc(C=Cc2cc(O)cc(O)c2)cc1 | inactive | inactive | 18.7 µM (active) | – | 11.8 µM (active) | 21.7 µM (active) | inactive | – | – | – | –
c1ccc(-c2oc3ncnc(NC[C@@H]4CCCO4)c3c2-c2ccccc2)cc1 | – | – | – | 23.5 µM (active) | – | – | inactive | – | 29.6 µM (active) | 20.9 µM (active) and 20.6 µM (active) | –
COc1cc2ncn(-c3cc(OCc4ccccc4S(C)(=O)=O)c(C#N)s3)c2cc1OC | inactive | inactive | – | 23.5 µM (active) | 13.2 µM (active) | inactive | inactive | – | – | – | inactive
CC1=C[C@@H]2[C@@H]([C@@H](O)C[C@@]3(C)[C@H]2C[C@@H](C)[C@]3(O)C(=O)CO)[C@@]2(C)Cc3cnn(-c4ccccc4)c3C=C12 | – | – | 20.9 µM (active) | 18.7 µM (active) | – | – | inactive | – | – | 16.4 µM (active) | 23.5 µM (active)
CN(C)N=Nc1nc[nH]c1C(N)=O | – | – | – | inactive | 2.64 µM (active) | – | inactive | – | inactive | 1.87 µM (active) | inactive
CN1c2ccccc2C(=O)N2CCc3c([nH]c4ccccc34)C21 (stereo not given) | inactive | inactive | inactive | – | 10.5 µM (active) | inactive | inactive | inactive | – | – | inactive
Cc1cnc(-c2cc(N3CCN(C(=O)CCS(C)(=O)=O)CC3)ncc2Cl)c(C)c1 | inactive | inactive | inactive | 4.69 µM (active) | 16.6 µM (active) | – | inactive | inactive | inactive | – | inactive
CC[C@H](C)C(=O)O[C@H]1C[C@H](O)C=C2C=C[C@H](C)[C@H](CC[C@@H](O)C[C@@H](O)CC(=O)O)[C@H]21 | inactive | inactive | inactive | inactive | inactive | inactive | inactive | inactive | – | – | inactive
C[C@@H]1O[C@@H](O[C@H]2CC[C@@]3(C)[C@H](CC[C@@H]4[C@H]3C[C@@H](O)[C@]3(C)[C@@H](C5=CC(=O)OC5)CC[C@]43O)C2)C[C@H](O)[C@@H]1O[C@H]1C[C@H](O)[C@H](O[C@H]2C[C@H](O)[C@@H](O)[C@@H](C)O2)[C@H](C)O1 (stereo in doubt) | 0.136 µM (active) | 0.38 µM (active) | 0.121 µM (active) | 0.171 µM (active) | – | 0.112 µM (active) | 0.34 µM (active) | – | 0.679 µM (active) | – | 0.303 µM (active)
Nc1ncnc2c1c(-c1cccc(OCc3ccccc3)c1)cn2C1CC(CN2CCC2)C1 (stereo not given) | inactive | 9.3 µM (active) | – | – | – | inactive | inactive | inactive | 3.32 µM (active) | – | 10.5 µM (active)
CON(C)C(=O)N1N=C(c2cc(F)ccc2F)S[C@]1(CCCN)c1ccccc1 | 14.8 µM (active) | 0.0047 µM (active) | 0.001 µM (active) | 0.001 µM (active) | 0.001 µM (active) | inactive | inactive | – | – | – | 0.001 µM (active)
COc1c(C)c2c(c(O)c1CC=C(C)CCC(=O)OCCN1CCOCC1)C(=O)OC2 | 0.526 µM (active) | 4.66 µM (active) | inactive | – | 1.18 µM (active) | 1.53 µM (active) | – | – | inactive | – | 0.59 µM (active)
Cc1ccc2c(c1)C(=O)[C@]1(O)CCN(c3ccccc3)C1=N2 | inactive | inactive | – | – | 20.9 µM (active) | inactive | inactive | inactive | inactive | – | 7.43 µM (active)
Cc1csc(-c2nnc(Nc3ccc(Oc4ncccc4-c4ccnc(N)n4)cc3)c3ccccc23)c1 | inactive | – | 0.003 µM (active) | 14.8 µM (active) | 0.0037 µM (active) | – | inactive | – | – | – | –
Cc1nc(NC(=O)N2CCC[C@@H]2C(N)=O)sc1-c1csc(C(C)(C)C)n1 | inactive | – | 4.18 µM (active) | 2.96 µM (active) | – | – | – | 14.8 µM (active) | 11.8 µM (active) | – | 4.69 µM (active)
